From the supplement of paper PMC6992640
± gives the standard deviation of the averaged measurements.

What was measured:
Assay in all cases: cell viability (% of vehicle); higher = less cytotoxic
Conditions in all cases: 10 µM; 72 h
HCI01 = system: HCI01 (cells of a triple-negative basal-like breast cancer xenograft)
HCI03 = system: HCI03 (cells of an ER-positive luminal breast cancer xenograft)
HCI09 = system: HCI09 (cells of a triple-negative luminal androgen receptor type breast cancer xenograft)
HCI11 = system: HCI11 (cells of an ER-positive luminal breast cancer xenograft)
HCI13 = system: HCI13 (cells of an ER-positive luminal breast cancer xenograft)
HCI16 = system: HCI16 (cells of a triple-negative basal-like breast cancer xenograft)
UCD52 = system: UCD52 (cells of a triple-negative basal-like breast cancer xenograft)
WHIM2 = system: WHIM2 (cells of a triple-negative basal-like breast cancer xenograft)
WHIM30 = system: WHIM30 (cells of a triple-negative basal-like breast cancer xenograft)
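Note: PDX cells carrying CMV promoter-driven luciferase, viability read as total photon flux per second by IVIS imaging following D-luciferin, vehicle control 0.1% DMSO.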

Structure (SMILES)	cell viability (HCI01)	cell viability (HCI03)	cell viability (HCI09)	cell viability (HCI11)	cell viability (HCI13)	cell viability (HCI16)	cell viability (UCD52)	cell viability (WHIM2)	cell viability (WHIM30)
CCCCCCCCCCCCCCCCCCCCCCO [Docosanol (Abreua)]	82.8 ± 2.5	93.4	82.5 ± 8	95.6	97.3 ± 27	84.5	76.5 ± 11	81.8 ± 19	102 ± 3
CC(NC(=O)C(O)C(C)C)C(=O)NC1C(=O)N(C)CCc2ccccc21 (stereo unspecified)	144 ± 28	106	71.2 ± 7.3	119	102 ± 21	180	81 ± 20	69.98 ± 0.17	184 ± 11
Br.COc1ccc2c3c1O[C@H]1C[C@@H](O)C=C[C@@]31CCN(C)C2 [Galanthamine HBr]	113 ± 6.7	102	97.02 ± 0.17	93.2	80.4 ± 8.2	73.8	97.8 ± 2.6	79.7 ± 12	118 ± 24
Cc1onc(-c2ccccc2)c1-c1ccc(S(N)(=O)=O)cc1 [Valdecoxib]	126 ± 28	126	85.3 ± 11	98	109 ± 1.1	99.8	74 ± 11	95.5 ± 4.2	78.92 ± 0.35
CN1CCN(C2=c3ccccc3=Nc3ccc(Cl)cc3N2)CC1 [Clozapine]	95.4 ± 14	130	101 ± 11	87.2	106 ± 1.6	123	83.6 ± 11	85.298 ± 0.078	122 ± 15
CCCNS(=O)(=O)Nc1ncnc(OCCOc2ncc(Br)cn2)c1-c1ccc(Br)cc1 [Macitentan]	75.9 ± 56	109	65 ± 16	91.4	51.7 ± 28	91.8	75.383 ± 0.03	77.1 ± 37	101.4 ± 0.41
CC(CN1CC(=O)NC(=O)C1)N1CC(=O)NC(=O)C1 (stereo unspecified) [Dexrazoxane]	83 ± 6.2	148	102 ± 20	92.4	110 ± 13	103	100.8 ± 0.77	75.7 ± 5.5	131.05 ± 0.028
Cn1c(=O)c2[nH]cnc2n(C)c1=O [Theophylline]	98.1 ± 19	123	94 ± 22	66.9	92.4 ± 1.1	117	103 ± 5.6	86.5 ± 16	95.8 ± 16
CC(=O)C1CCC2C3CC=C4CC(O)CCC4(C)C3CCC12C (stereo unspecified) [Pregnenolone]	141 ± 20	126	76 ± 7	84.5	175 ± 44	111	75.4 ± 2.4	99 ± 3.8	116 ± 19
CCCc1nn(C)c2c(=O)nc(-c3cc(S(=O)(=O)N4CCN(C)CC4)ccc3OCC)[nH]c12.O=C(O)CC(O)(CC(=O)O)C(=O)O [Sildenafil Citrate]	116 ± 2.8	144	96 ± 15	118	130 ± 23	94.4	88.2 ± 4	83.8 ± 4.8	53.9 ± 10
COc1ccc2c(c1)C(=O)N(CCc1ccc(S(=O)(=O)NC(=O)NC3CCCCC3)cc1)C(=O)C2(C)C [Gliquidone]	89.2 ± 83	109	68.4 ± 19	91.4	94.6 ± 23	142	93.5 ± 11	130 ± 20	137 ± 19
CC(=O)N1CCN(c2ccc(OCC3COC(Cn4ccnc4)(c4ccc(Cl)cc4Cl)O3)cc2)CC1 (single isomer, unassigned; (+)) [(+)-Ketoconazole]	151 ± 55	119	29.5 ± 5.5	87.9	98.9 ± 9.7	103	44.6 ± 2.7	134 ± 9.5	94.8 ± 11
NNC(=O)c1ccncc1 [Isoniazid]	97.4 ± 7.2	109	92.6 ± 10	87.2	119 ± 13	127	72.6 ± 13	95.6 ± 4	114 ± 3.3
COc1cc2c(cc1OC)CC(=O)N(CCCN(C)CC1Cc3cc(OC)c(OC)cc31)CC2.Cl (stereo unspecified) [Ivabradine HCl]	105 ± 7.9	121	100 ± 19	114	99.3 ± 3.9	97.9	85.7 ± 11	93.2 ± 17	123 ± 5.3
O=C(O)c1cc(=O)c2ccccc2o1 [Chromocarb]	124 ± 23	119	96.2 ± 1.6	78.7	71.6 ± 5.2	111	92.59 ± 0.2	103 ± 11	85.9 ± 2.8
CN(C)c1nc(N(C)C)nc(N(C)C)n1 [Altretamine]	94.8 ± 11	96.7	89.6 ± 2.6	96.8	77.9 ± 3.4	108	78 ± 4.9	115 ± 5.7	109.4 ± 0.74
COc1ccc(C2Sc3ccccc3N(CCN(C)C)C(=O)C2OC(C)=O)cc1.Cl (stereo unspecified) [Diltiazem HCl]	81.5 ± 45	123	85.4 ± 4	88.9	95.5 ± 7.5	108	72.3 ± 5.6	93 ± 22	131 ± 15
Cl.O=C(Nc1ccccc1)OCC(CN1CCCCC1)OC(=O)Nc1ccccc1 (stereo unspecified) [Diperodon HCl]	99 ± 2.1	124	97.9 ± 2.3	119	162 ± 49	138	84.2 ± 13	94.3 ± 20	167 ± 16
O=C([O-])P(=O)([O-])[O-].[Na+].[Na+].[Na+] [Foscarnet Sodium]	104 ± 20	96.7	98.1 ± 3.7	89.6	95.1 ± 6.7	133	86.4 ± 3	103 ± 11	126 ± 2.2
